Results from PubChem BioAssay (Tox21).
Inconclusive results are not listed. Entries that show only a call come without a potency. Activity calls are given as the source filed them. Unless noted, calls come from the whole dose curve; as a rule, active = well fitted cell-killing curve with a large enough effect in the repeat runs; inconclusive = weak or mixed curves, or effect the other way; inactive = flat fitted curve, though single readings scatter.

system: not listed separately; test: qHTS assay to identify small molecule that activate the aryl hydrocarbon receptor (AhR) signaling pathway - cell viability counter screen (AID 743086); conditions: HepG2-AhR-luc viability, CellTiter-Fluor, 24 h; series mostly up to 70.3 µM;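 note: HepG2 liver cells carrying the AhR DRE luciferase reporter; nearly all actives have a fitted effect of over 45% in size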
In short: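 HepG2-AhR-luc (HG2L7.5c1) cells, 4000/well, were preincubated 5 h at 37C, exposed to compound in qHTS format for 24 hr at 37C, then given CellTiter-Fluor for 30 min; viability was read as fluorescence in the reporter wells.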

Question: Which outcome does the source give for COC(=O)c1ccccc1N here?
Answer: inactive

Question: For Cc1ccc(N)cc1N, which outcome is on record?
Answer: inactive

Question: With Cc1cc(Cl)ccc1O as the compound, how does the outcome read?
Answer: inactive

Question: With O=c1n(Cl)c(=O)n(Cl)c(=O)n1Cl as the compound, how does the outcome read?
Answer: inactive

Question: For OC(O)C(Cl)(Cl)Cl, which outcome is on record?
Answer: inactive

Question: Which outcome does the source give for O=NN1CCCC1 here?
Answer: inactive

Question: For CCCCCOC(=O)c1ccccc1C(=O)OCCCCC, which outcome is on record?
Answer: inactive

Question: For O=[N+]([O-])c1ccccc1, which outcome is on record?
Answer: inactive

Question: For CCOP(=S)(OCC)SCCSCC, which outcome is on record?
Answer: inactive

Question: Which outcome does the source give for C#CCN(C)[C@H](C)Cc1ccccc1 here?
Answer: inactive

Question: Which outcome does the source give for O=[N+]([O-])c1ccc([As](=O)(O)O)cc1 here?
Answer: inactive

Question: Which outcome does the source give for C1CN2CCN1CC2 here?
Answer: inactive

Question: Which outcome does the source give for NCCc1ccc(O)cc1 here?
Answer: inactive

Question: For CC(C)NC(=O)N1CC(=O)N(c2cc(Cl)cc(Cl)c2)C1=O, which outcome is on record?
Answer: inactive

Question: For Cc1ccc([N+](=O)[O-])cc1C, which outcome is on record?
Answer: inactive

Question: Which outcome does the source give for CCCN(CCC)c1c([N+](=O)[O-])cc(C(F)(F)F)cc1[N+](=O)[O-] here?
Answer: inactive

Question: For CCCN(CCC)N=O, which outcome is on record?
Answer: inactive

Question: With Clc1cccc(Cl)c1Cl as the compound, how does the outcome read?
Answer: inactive

Question: Which outcome does the source give for CCN(CC)CCO here?
Answer: inactive

Question: With CN(C)N=O as the compound, how does the outcome read?
Answer: inactive

Question: Which outcome does the source give for Nc1ccccc1C(=O)O here?
Answer: inactive

Question: With ClCCBr as the compound, how does the outcome read?
Answer: inactive

Question: With BrCCBr as the compound, how does the outcome read?
Answer: inactive

Question: For COC(=O)NS(=O)(=O)c1ccc(N)cc1, which outcome is on record?
Answer: inactive

Question: With CC(Br)C(=O)O (stereo not drawn) as the compound, how does the outcome read?
Answer: inactive

Question: For CCN(CC)c1ccccc1, which outcome is on record?
Answer: inactive

Question: With CCOP(=S)(OCC)Oc1cnc2ccccc2n1 as the compound, how does the outcome read?
Answer: inactive

Question: With CN(C)CCO as the compound, how does the outcome read?
Answer: inactive

Question: For O=C1CCCN1, which outcome is on record?
Answer: inactive

Question: With CCC12COCN1COC2 as the compound, how does the outcome read?
Answer: inactive

Question: Which outcome does the source give for CCNc1nc(NC(C)C)nc(SC)n1 here?
Answer: inactive

Question: Which outcome does the source give for O=Cc1cccc(Oc2ccccc2)c1 here?
Answer: inactive

Question: For CC1C=[C-]C=C1.[C-]#[O+].[C-]#[O+].[C-]#[O+].[Mn], which outcome is on record?
Answer: inactive

Question: With Cc1[nH]c(=O)n(C(C)(C)C)c(=O)c1Cl as the compound, how does the outcome read?
Answer: inactive

Question: With CCCCN(CC)C(=O)SCCC as the compound, how does the outcome read?
Answer: inactive

Question: With CC(C)(C)OOC(=O)c1ccccc1 as the compound, how does the outcome read?
Answer: inactive

biological target: Peroxisome proliferator-activated receptor gamma (Homo sapiens) (UniProt P37231); test: qHTS assay to identify small molecule agonists of the peroxisome proliferator-activated receptor gamma (PPARg) signaling pathway (AID 743094; active = well fitted activation curve with a large enough effect in the signal ratio in the repeat runs, not every such curve was filed as active; the % refers to the signal ratio); conditions: HEK293H PPARg-UAS-bla, beta-lactamase FRET ratio, 17 h; series mostly up to 57 µM
Sequence (P37231 whole entry, looked up): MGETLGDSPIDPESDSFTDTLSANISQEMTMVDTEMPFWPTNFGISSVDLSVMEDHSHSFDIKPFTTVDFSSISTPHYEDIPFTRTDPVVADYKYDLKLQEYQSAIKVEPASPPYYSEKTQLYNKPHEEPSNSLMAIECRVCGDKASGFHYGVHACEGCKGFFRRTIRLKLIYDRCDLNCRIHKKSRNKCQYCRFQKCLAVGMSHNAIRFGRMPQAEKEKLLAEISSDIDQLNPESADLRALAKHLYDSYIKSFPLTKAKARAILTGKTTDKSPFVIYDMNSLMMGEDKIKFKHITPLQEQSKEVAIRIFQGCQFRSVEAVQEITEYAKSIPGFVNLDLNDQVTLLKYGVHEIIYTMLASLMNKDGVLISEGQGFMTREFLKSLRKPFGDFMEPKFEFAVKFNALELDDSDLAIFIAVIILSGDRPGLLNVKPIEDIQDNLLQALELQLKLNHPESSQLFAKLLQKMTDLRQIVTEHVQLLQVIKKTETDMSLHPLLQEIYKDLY
In short: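 GeneBLAzer PPARg UAS-bla HEK293H cells were plated, rested 5 h, then exposed to compounds for 17 h at 37C. Beta-lactamase activity was read by LiveBLAzer B/G FRET substrate fluorescence after 1 h at room temperature.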

Question: For COC(=O)c1ccccc1N, which outcome is on record?
Answer: inactive

Question: For Cc1ccc(N)cc1N, which outcome is on record?
Answer: inactive

Question: Which outcome does the source give for Cc1cc(Cl)ccc1O here?
Answer: inactive

Question: With O=c1n(Cl)c(=O)n(Cl)c(=O)n1Cl as the compound, how does the outcome read?
Answer: inactive

Question: With OC(O)C(Cl)(Cl)Cl as the compound, how does the outcome read?
Answer: inactive

Question: For O=NN1CCCC1, which outcome is on record?
Answer: inactive

Question: Which outcome does the source give for CCCCCOC(=O)c1ccccc1C(=O)OCCCCC here?
Answer: inactive

Question: For O=[N+]([O-])c1ccccc1, which outcome is on record?
Answer: inactive

Question: Which outcome does the source give for CCOP(=S)(OCC)SCCSCC here?
Answer: inactive

Question: With C#CCN(C)[C@H](C)Cc1ccccc1 as the compound, how does the outcome read?
Answer: inactive

Question: Which outcome does the source give for O=[N+]([O-])c1ccc([As](=O)(O)O)cc1 here?
Answer: inactive

Question: With C1CN2CCN1CC2 as the compound, how does the outcome read?
Answer: inactive

Question: Which outcome does the source give for NCCc1ccc(O)cc1 here?
Answer: inactive

Question: Which outcome does the source give for CC(C)NC(=O)N1CC(=O)N(c2cc(Cl)cc(Cl)c2)C1=O here?
Answer: inactive

Question: Which outcome does the source give for Cc1ccc([N+](=O)[O-])cc1C here?
Answer: inactive

Question: For CCCN(CCC)c1c([N+](=O)[O-])cc(C(F)(F)F)cc1[N+](=O)[O-], which outcome is on record?
Answer: inactive

Question: For CCCN(CCC)N=O, which outcome is on record?
Answer: inactive

Question: For Clc1cccc(Cl)c1Cl, which outcome is on record?
Answer: inactive

Question: For CCN(CC)CCO, which outcome is on record?
Answer: inactive

Question: Which outcome does the source give for CN(C)N=O here?
Answer: inactive

Question: With Nc1ccccc1C(=O)O as the compound, how does the outcome read?
Answer: inactive

Question: For ClCCBr, which outcome is on record?
Answer: inactive

Question: For BrCCBr, which outcome is on record?
Answer: inactive

Question: With COC(=O)NS(=O)(=O)c1ccc(N)cc1 as the compound, how does the outcome read?
Answer: inactive

Question: With CC(Br)C(=O)O (stereo not drawn) as the compound, how does the outcome read?
Answer: inactive

Question: For CCN(CC)c1ccccc1, which outcome is on record?
Answer: inactive

Question: With CCOP(=S)(OCC)Oc1cnc2ccccc2n1 as the compound, how does the outcome read?
Answer: inactive

Question: With CN(C)CCO as the compound, how does the outcome read?
Answer: inactive

Question: Which outcome does the source give for O=C1CCCN1 here?
Answer: inactive

Question: With CCC12COCN1COC2 as the compound, how does the outcome read?
Answer: inactive

Question: For CCNc1nc(NC(C)C)nc(SC)n1, which outcome is on record?
Answer: inactive

Question: Which outcome does the source give for O=Cc1cccc(Oc2ccccc2)c1 here?
Answer: inactive

Question: With CC1C=[C-]C=C1.[C-]#[O+].[C-]#[O+].[C-]#[O+].[Mn] as the compound, how does the outcome read?
Answer: inactive

Question: With Cc1[nH]c(=O)n(C(C)(C)C)c(=O)c1Cl as the compound, how does the outcome read?
Answer: inactive

Question: For CCCCN(CC)C(=O)SCCC, which outcome is on record?
Answer: inactive

Question: With CC(C)(C)OOC(=O)c1ccccc1 as the compound, how does the outcome read?
Answer: inactive

biological target: Peroxisome proliferator-activated receptor gamma (Homo sapiens) (UniProt P37231); test: qHTS assay to identify small molecule antagonists of the peroxisome proliferator-activated receptor gamma (PPARg) signaling pathway (AID 743191; calls by dose curve; note: nearly all actives have a fitted effect of over 30% in size); conditions: HEK293H PPARg-UAS-bla, beta-lactamase ratio, antagonist, 17 h; series mostly up to 62.6 µM
In short: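 GeneBLAzer PPARg UAS-bla HEK293H cells carrying a UAS-driven beta-lactamase reporter were plated at 3000 cells/well, preincubated 5 h at 37C, then given compound for 17 h at 37C; LiveBLAzer B/G FRET substrate was read after 1 h at room temperature.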

Question: With COC(=O)c1ccccc1N as the compound, how does the Potency read?
Answer: inactive

Question: For Cc1ccc(N)cc1N, which Potency is on record?
Answer: inactive

Question: For Cc1cc(Cl)ccc1O, which Potency is on record?
Answer: inactive

Question: Which Potency does the source give for O=c1n(Cl)c(=O)n(Cl)c(=O)n1Cl here?
Answer: inactive

Question: For OC(O)C(Cl)(Cl)Cl, which Potency is on record?
Answer: inactive

Question: Which Potency does the source give for O=NN1CCCC1 here?
Answer: inactive

Question: With CCCCCOC(=O)c1ccccc1C(=O)OCCCCC as the compound, how does the Potency read?
Answer: inactive

Question: Which Potency does the source give for O=[N+]([O-])c1ccccc1 here?
Answer: inactive

Question: Which Potency does the source give for CCOP(=S)(OCC)SCCSCC here?
Answer: inactive

Question: With C#CCN(C)[C@H](C)Cc1ccccc1 as the compound, how does the Potency read?
Answer: inactive

Question: For O=[N+]([O-])c1ccc([As](=O)(O)O)cc1, which Potency is on record?
Answer: inactive

Question: For C1CN2CCN1CC2, which Potency is on record?
Answer: inactive

Question: With NCCc1ccc(O)cc1 as the compound, how does the Potency read?
Answer: inactive

Question: With CC(C)NC(=O)N1CC(=O)N(c2cc(Cl)cc(Cl)c2)C1=O as the compound, how does the Potency read?
Answer: inactive

Question: For Cc1ccc([N+](=O)[O-])cc1C, which Potency is on record?
Answer: inactive

Question: Which Potency does the source give for CCCN(CCC)c1c([N+](=O)[O-])cc(C(F)(F)F)cc1[N+](=O)[O-] here?
Answer: inactive

Question: With CCCN(CCC)N=O as the compound, how does the Potency read?
Answer: inactive

Question: Which Potency does the source give for Clc1cccc(Cl)c1Cl here?
Answer: inactive

Question: Which Potency does the source give for CCN(CC)CCO here?
Answer: inactive

Question: Which Potency does the source give for CN(C)N=O here?
Answer: inactive

Question: With Nc1ccccc1C(=O)O as the compound, how does the Potency read?
Answer: inactive

Question: For ClCCBr, which Potency is on record?
Answer: inactive

Question: Which Potency does the source give for BrCCBr here?
Answer: inactive

Question: Which Potency does the source give for COC(=O)NS(=O)(=O)c1ccc(N)cc1 here?
Answer: inactive

Question: Which Potency does the source give for CC(Br)C(=O)O (stereo not drawn) here?
Answer: inactive

Question: For CCN(CC)c1ccccc1, which Potency is on record?
Answer: inactive

Question: Which Potency does the source give for CCOP(=S)(OCC)Oc1cnc2ccccc2n1 here?
Answer: inactive

Question: For CN(C)CCO, which Potency is on record?
Answer: inactive

Question: Which Potency does the source give for O=C1CCCN1 here?
Answer: inactive

Question: For CCC12COCN1COC2, which Potency is on record?
Answer: inactive

Question: With CCNc1nc(NC(C)C)nc(SC)n1 as the compound, how does the Potency read?
Answer: inactive

Question: With O=Cc1cccc(Oc2ccccc2)c1 as the compound, how does the Potency read?
Answer: inactive

Question: With CC1C=[C-]C=C1.[C-]#[O+].[C-]#[O+].[C-]#[O+].[Mn] as the compound, how does the Potency read?
Answer: inactive

Question: Which Potency does the source give for Cc1[nH]c(=O)n(C(C)(C)C)c(=O)c1Cl here?
Answer: inactive

Question: Which Potency does the source give for CCCCN(CC)C(=O)SCCC here?
Answer: inactive

Question: Which Potency does the source give for CC(C)(C)OOC(=O)c1ccccc1 here?
Answer: inactive
